In PubChem BioAssay AID1159580 (chemical genetic matrix, 2015):
Values joined by “and” are separate entries in the source; they are usually repeats but may differ in a detail not shown here. Equal values may be shown once. The whole screen tested about 5,500 compounds, of which about 2,000 (36%) were called active. Not shown: some 18% with an inconclusive outcome. No stated cut-off is given here; in the data, active means normalized growth mostly below about 0.91 (no sharp cut-off); inconclusive means no clear call, values can overlap the other calls; inactive means mostly above about 0.92. The list shows a part of the results.

Test: chemical genetic growth profiling, strain panel (AID 1159580);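 further: tested at 20 µM; growth read once vehicle control cultures reached saturation at 30 °C; 1 = growth at the plate median or of vehicle wells; lower values mean less growth of the strain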
Conditions: S. cerevisiae deletion strains, growth OD

Measured: normalized growth

CN(C)CC[C@H](c1ccc(Cl)cc1)c1ccccn1
inactive: locus YAL013W, strain DEP1, active compounds read low 0.997 | locus YAL021C, strain ccr4, active compounds read low 0.99 | locus YAL026C, strain drs2, active compounds read low 1.01 | locus YAL030W, strain snc1, active compounds read low 1 | locus YBL061C, strain skt5, active compounds read low 1.01 | locus YBR009C, strain hhf1, active compounds read low 1.01 | locus YBR021W, strain FUR4, active compounds read low 0.995 | locus YBR023C, strain chs3, active compounds read low 0.996 | locus YBR171W, strain sec66, active compounds read low 0.998 | locus YBR229C, strain ROT2, active compounds read low 1 | locus YBR231C, strain swc5, active compounds read low 0.989 | locus YBR279W, strain paf1, active compounds read low 1.01 | locus YCL011C, strain gbp2, active compounds read low 0.993 | locus YCL016C, strain dcc1, active compounds read low 1.02 | locus YCL029C, strain bik1, active compounds read low 1 | locus YCL061C, strain MRC1, active compounds read low 1 | locus YCL069W, strain vba3, active compounds read low 1 | locus YCR088W, strain abp1, active compounds read low 0.989 | locus YDL005C, strain med2, active compounds read low 0.992 | locus YDL035C, strain GPR1, active compounds read low 1.02 | locus YDL040C, strain nat1, active compounds read low 1.01 | locus YDL074C, strain BRE1, active compounds read low 1.01 | locus YDL101C, strain DUN1, active compounds read low 0.998 | locus YDL134C, strain PPH21, active compounds read low 0.996 | locus YDL185W, strain tfp1, active compounds read low 0.985 | locus YDL192W, strain arf1, active compounds read low 1 | locus YDR001C, strain nth1, active compounds read low 0.999 | locus YDR069C, strain doa4, active compounds read low 1.01 | locus YDR101C, strain arx1, active compounds read low 0.998 | locus YDR137W, strain rgp1, active compounds read low 1.03 | locus YDR150W, strain NUM1, active compounds read low 1.01 | locus YDR159W, strain sac3, active compounds read low 1 | locus YDR162C, strain NBP2, active compounds read low 1.01 | locus YDR195W, strain ref2 1.01 | locus YDR297W, strain sur2, active compounds read low 1.01 | locus YDR318W, strain mcm21, active compounds read low 0.985 | locus YDR334W, strain swr1, active compounds read low 1 | locus YDR335W, strain msn5, active compounds read low 1 | locus YDR388W, active compounds read low 0.991 | locus YDR392W, strain spt3, active compounds read low 1.01 | locus YDR502C, strain sam2, active compounds read low 1.01 | locus YEL003W, strain gim4, active compounds read low 1.01 | locus YEL037C, strain rad23, active compounds read low 0.992 | locus YEL061C, strain CIN8 (second series), active compounds read low 1 | locus YEL061C, strain CIN8, active compounds read low 1 | locus YER015W, strain faa2, active compounds read low 1.01 | locus YER016W, strain bim1, active compounds read low 0.99 | locus YER110C, active compounds read low 0.98 | locus YER111C, strain swi4, active compounds read low 0.994 | locus YER155C, strain BEM2 (second series), active compounds read low 1.01 | locus YER155C, strain BEM2, active compounds read low 1 | locus YER167W, strain BCK2, active compounds read low 1.01 | locus YFR010W, strain ubp6, active compounds read low 0.991 | locus YGL078C, strain dbp3, active compounds read low 1 | locus YGL086W, strain mad1, active compounds read low 1.01 | locus YGL167C, strain pmr1, active compounds read low 0.985 | locus YGL173C, strain kem1, active compounds read low 0.998 | locus YGL227W, strain vid30, active compounds read low 1.01 | locus YGL240W, strain doc1, active compounds read low 1.01 | locus YGL248W, strain PDE1, active compounds read low 0.997 | locus YGL253W, strain hxk2, active compounds read low 1.01 | locus YGR078C, strain PAC10, active compounds read low 1.01 | locus YGR135W, strain pre9, active compounds read low 1 | locus YGR229C, strain SMI1, active compounds read low 1.01 | locus YGR252W, strain gcn5, active compounds read low 0.959 | locus YHR013C, strain ard1, active compounds read low 1.01 | locus YHR027C, strain rpn1, active compounds read low 0.998 | locus YHR030C, strain SLT2, active compounds read low 1 and 0.993 | locus YHR079C, strain IRE1 (second series), active compounds read low 0.993 | locus YHR079C, strain IRE1, active compounds read low 1 | locus YHR094C, strain hxt1, active compounds read low 0.99 | locus YHR129C, strain ARP1, active compounds read low 0.999 | locus YHR142W, strain chs7, active compounds read low 1.02 | locus YHR200W, strain rpn10, active compounds read low 0.992 | locus YIL066C, strain RNR3, active compounds read low 1.01 | locus YIL073C, strain SPO22, active compounds read low 0.992 | locus YIL125W, strain kgd1, active compounds read low 0.999 | locus YIR030C, strain dcg1, active compounds read low 0.991 | locus YJL092W, strain hpr5, active compounds read low 1.01 | locus YJL095W, strain BCK1 (second series), active compounds read low 0.997 | locus YJL095W, strain BCK1, active compounds read low 1 | locus YJL115W, strain asf1, active compounds read low 1.01 | locus YJL129C, strain trk1, active compounds read low 1.01 | locus YJL134W, strain LCB3, active compounds read low 1.01 | locus YJL154C, strain vps35, active compounds read low 1.01 | locus YJL164C, strain tpk1, active compounds read low 0.992 | locus YJL166W, strain qcr8, active compounds read low 0.985 | locus YJL168C, strain set2, active compounds read low 0.993 | locus YJL187C, strain SWE1 (second series), active compounds read low 1.01 | locus YJL187C, strain SWE1, active compounds read low 1.01 | locus YJR043C, strain POL32, active compounds read low 0.984 | locus YJR066W, strain TOR1, active compounds read low 0.993
